From PubChem BioAssay
Efflux pump inh = inhibitors of Candida efflux pumps in yeast, primary screen, S. cerevisiae, Nile Red, multiplex; S. cerevisiae Candida pump triplex; inhibition, % at 10 µM; 0.44% of 330,000 active;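 active = plate passing quality check with inhibition over a set limit, or well fluorescence over plate mean plus 4 SD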;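 also: Nile Red retained in pooled yeast measured as flow cytometry median fluorescence; 0% = buffer negative control and 100% = Enniatin B positive control; higher means more Nile Red kept so more efflux inhibition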
Mot1-301 SUMO = yeast Mot1-301 growth rescue at high temperature, primary screen, SUMOylation pathway inhibitor project, S. cerevisiae, ATP luminescence, 38.5C; growth rescue, % at 18.8 µM; AID 2716, 2010; 1% of 320,000 active; S. cerevisiae Mot1-301 growth rescue; percent above DMSO median, 100 means doubled;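 active = every valid replicate shows activation above 250% relative to neutral control wells; inactive = the rest, any valid replicate at or below 250%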;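 also: OY570 slx delta 5 strain wells were the positive control but not used for scaling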
SKN-1 block = suppressors of acrylamide-induced Pgst-4::GFP reporter in worms, primary screen, SKN-1 inhibitor project, whole organism, uHTS, GFP/RFP fluorescence ratio, strain VP596; C. elegans VP596 Pgst-4::GFP/RFP ratio, 24 h; inhibition, % at 21.8 µM; 0.49% of 360,000 active; AID 624304, 2012;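 active = interference check ratio from 0.5 to 1.5 plus GFP to RFP signal ratio inhibition reaching or exceeding a fixed threshold, cut at about 30% in these data, passing the limit was not always enough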
HGIII-sPLA2 inh = human group III sPLA2 inhibitors, primary screen, biochemical, QFRET, BODIPY PC-A2 liposome substrate | Group 3 secretory phospholipase A2 (Homo sapiens), Q9NZ20 | QFRET BODIPY PC-A2 liposome hydrolysis, fluorescence | inhibition, % at 12.2 µM | 0.56% of 370,000 active | AID 743126, 2013;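 active = inhibition above mean plus 3 SD of compounds lying within the high and low control bounds, cut at about 19% in these data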;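 also: 0% = median of test compound wells and 100% = no enzyme DMSO wells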
Target sequence (Q9NZ20 whole entry, looked up): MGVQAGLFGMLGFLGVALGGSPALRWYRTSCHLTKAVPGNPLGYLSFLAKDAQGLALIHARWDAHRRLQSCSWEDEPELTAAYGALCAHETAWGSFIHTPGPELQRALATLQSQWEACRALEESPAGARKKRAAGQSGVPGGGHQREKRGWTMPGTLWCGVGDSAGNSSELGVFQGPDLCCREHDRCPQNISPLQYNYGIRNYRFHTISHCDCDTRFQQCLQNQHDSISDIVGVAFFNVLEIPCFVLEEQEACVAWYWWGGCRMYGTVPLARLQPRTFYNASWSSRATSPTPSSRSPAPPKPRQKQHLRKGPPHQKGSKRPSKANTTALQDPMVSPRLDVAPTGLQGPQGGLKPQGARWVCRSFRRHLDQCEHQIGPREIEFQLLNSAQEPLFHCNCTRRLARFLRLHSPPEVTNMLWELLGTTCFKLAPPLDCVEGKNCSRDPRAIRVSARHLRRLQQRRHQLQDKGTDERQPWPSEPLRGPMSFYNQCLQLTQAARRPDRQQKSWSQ
Yeast Mot1 SUMO = growth restoration of Mot1-301 yeast on galactose, dose response, SUMO pathway inhibitor project, whole organism, S. cerevisiae, ATP luminescence, cherry-picked samples; shares compounds with Mot1-301 SUMO; S. cerevisiae Mot1-301 galactose growth, 24 h; -100 = growth of slx-deleted rescue strain; growth activity, percent, % at 42 µM; 2,300 tested, under 10 active;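 active = Signal drops as the depositor expects, and the fitted half-maximal dose is no more than ten times the top valid tested dose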;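 also: more negative values mean stronger growth rescue toward the control strain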
Numbers without * were called inactive; x = no result given; + = active, no number. Rows were chosen to be rich in hits. Some 2.2% of all compounds tested hit in one or more screens of this group.

SMILES	Efflux pump inh	Mot1-301 SUMO	SKN-1 block	HGIII-sPLA2 inh	Yeast Mot1 SUMO
S=C(Nc1ccccc1Cl)N1CCOCC1	0.3	651.3*	-3.1	0.1	1.3
Oc1c(Cl)cc(Cl)cc1/C=N/c1nc(-c2ccc(Cl)cc2)cs1	-0.3	719.2*	-3.5	x	-0.6
COC(=O)c1c(NC(=O)c2ccc(Br)s2)sc2c1CCC2	0.0	25.2	6.6	-3.5	x
CC(=O)N1CCCc2cc(S(=O)(=O)Nc3ccc(C)cc3C)ccc21	0.1	473.9*	5.7	-8.0	0.5
COC(=O)C1=C(C)N(Cc2ccc(Cl)cc2)C(=S)NC1c1cccc(Br)c1 (centres undefined)	x	x	x	6.2	x
N#Cc1cc([N+](=O)[O-])cnc1NCC(O)CO (centres undefined)	-0.3	493.8*	-5.1	6.2	0.3
COc1ccc(NC(=O)C(=S)NC2CCCCC2)cc1	0.1	x	13.1	12.0	x
CCOC(=O)c1ccc(CNC(=O)Cn2nnc(-c3ccc(C)cc3)n2)o1	-0.1	+	19.6	0.3	0.9
COc1ccc2c(C(=O)CN3CC(C)OC(C)C3)c[nH]c2c1 (centres undefined)	0.2	389.6*	4.3	0.0	0.4
CC(C)(C)C(=O)NCC12C=CC(O1)C1C(=O)N(c3ccccc3)C(=O)C12 (centres undefined)	0.1	12.5	12.1	-0.9	x
COc1ccc(-c2csc(NC(=O)CCS(=O)(=O)c3ccccc3)n2)c(OC)c1	0.0	454.1*	3.3	-19.8	-0.1
COc1cc(-c2ccc3oc(-c4ccsc4)c(C#CC4(O)CCCCC4)c3c2)cc(OC)c1OC	x	-7.1	16.0	1.8	x
O=C1CCc2cc(S(=O)(=O)Nc3ccccc3)ccc2N1	0.2	-0.1	9.6	5.8	x
CCOc1ccccc1NC(=O)NNS(=O)(=O)c1cc(OC)ccc1OC	0.1	-12.3	8.2	-4.0	x
CCC(C)(C)n1nnnc1C(c1ccc(OC)c(OC)c1)N1CCN(c2cccc(OC)c2)CC1 (centres undefined)	0.3	+	-21.5	-5.0	0.0
C/C(O)=C(\N=Nc1cc(C)ccc1O)C(N)=O	-0.3	+	8.8	-6.5	0.6
COc1ccc(C(C(=O)NC2CCCC2)N(C(=O)c2ccco2)c2ccc(OC)c(OC)c2)cc1 (centres undefined)	0.3	139.4	1.1	-0.5	x
O=S(=O)(c1ccccc1)N1CCN(C/C=C/c2ccccc2)CC1	0.1	-6.7	12.4	-9.8	x
CCOC(=O)c1ccc(NC(=S)NCCCN2CCOCC2)cc1	0.1	621.6*	-0.9	4.1	0.4
O=C(COC(=O)c1cc(-c2ccc(Cl)s2)nc2ccccc12)NCc1ccco1	-0.1	174.0	0.5	-12.2	x
Nc1nc2c(ncn2[C@@H]2O[C@H](C(=O)NCCc3c[nH]c4ccccc34)[C@@H](O)[C@H]2O)c(=O)[nH]1	x	x	x	8.8	x
O=C(NC1CCCCN(Cc2cccc(Cl)c2)C1=O)c1cccc(F)c1 (centres undefined)	x	x	x	7.9	x
CC(=O)OCC(OC(C)=O)C(OC(C)=O)C(OC(C)=O)C(=O)Nc1ccc(C)cc1 (centres undefined)	-0.1	1.8	-12.8	7.8	x
CC1(C)CC(=O)C=C(Nc2ccccc2NC(=O)c2cc(F)cc(F)c2)C1	x	x	x	8.2	x
CC(=O)N(Cc1ccc(Cl)cc1)c1cnccn1	0.0	-25.9	4.2	-6.3	x
SMILES	Efflux pump inh	Mot1-301 SUMO	SKN-1 block	HGIII-sPLA2 inh	Yeast Mot1 SUMO
CN(C)c1cccc(/C=C2\CC3(OC(=O)C4CCCC4)CCCN2C3)c1 (centres undefined)	x	x	x	10.6	x
Cc1ccc(Cn2c(NCCc3ccccc3)nc3c2c(=O)n(C)c(=O)n3C)cc1	0.0	970.1*	7.7	-1.9	0.6
Cc1cc(C)c(NC(=O)CS(=O)CC(=O)NCCN2CCCCCC2)c(C)c1 (centres undefined)	-0.6	4.5	13.8	-1.2	x
O=C1NC(Cc2c[nH]c3ccccc23)C(=O)N1Cc1ccc(CN2C(=O)NC(Cc3c[nH]c4ccccc34)C2=O)cc1 (centres undefined)	0.0	571.5*	-2.0	-144.2	1.0
Cc1ccc(S(=O)(=O)NNC(=O)c2cc3cc4ccccc4nc3s2)cc1	0.0	553.2*	14.4	-43.8	-0.7
COC(=O)N1CCCC1c1cccc2[nH]cc(C)c12 (centres undefined)	x	x	x	-9.7	x
COC(=O)[C@]1(CC(C)C)NC=C(C(=O)c2ccccc2)[C@@H]1c1cccs1	x	x	x	-49.7	x
O=C(CSc1nc2ccccc2s1)NCCOc1ccc(Cl)cc1	0.2	11.6	3.8	-2.7	x
